Measurements reported in PubChem BioAssay (EPA / NIEHS).
Activity calls are given as the source filed them. The calls were made as follows: active = hit-call score of the fitted dose curve at least 0.9, where 1 is the maximum; inactive = score below 0.9.

Key:
Conditions in all cases: mRNA level, 48 h; actives raise or lower the signal
[1] = read-out: Cytochrome P450 3A4 (Homo sapiens) (UniProt P08684); assay: LTEA_HepaRG_CYP3A4: Life Technologies and Expression Analysis (LTEA) Assay for CYP3A4 using HepaRG (AID 2283487)
Summary of the method: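 HepaRG, 48 h exposure, 8-pt CRC from 100 uM (half-log), 0.5% DMSO, duplicates; serum-free induction medium. Readout: CYP3A4 mRNA, qRT-PCR, ACTB/GAPDH/POLR2A normalization. Bidirectional fit vs DMSO.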

[2] = read-out: DNA damage-inducible transcript 3 (DDIT3), DDIT3 (gene 1649); assay: LTEA_HepaRG_DDIT3: Life Technologies and Expression Analysis (LTEA) Assay for DNA damage-inducible transcript 3 (DDIT3) using HepaRG (AID 2283488)
Summary of the method: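 Cells are human HepaRG liver cells treated for 48 h with eight half-log concentrations up to 100 uM in 0.5% DMSO. Transcript levels come from qRT-PCR normalized to three housekeeping genes, with activity fitted in both directions relative to vehicle.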

[3] = read-out: Pro-epidermal growth factor (Homo sapiens) (UniProt P01133); assay: LTEA_HepaRG_EGF: Life Technologies and Expression Analysis (LTEA) Assay for Epidermal growth factor (EGF) using HepaRG (AID 2283489)
Summary of the method: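 EGF expression changes in human HepaRG cells are scored by bidirectional fitting relative to 0.5% DMSO controls. Chemicals are tested at eight half-log concentrations up to 100 uM for 48 h in serum-free induction medium.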

[4] = read-out: Ezrin (EZR), EZR (gene 7430); assay: LTEA_HepaRG_EZR: Life Technologies and Expression Analysis (LTEA) Assay for Ezrin (EZR) using HepaRG (AID 2283491)
Summary of the method: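 Read-out is EZR transcript level by qRT-PCR, normalized to three housekeeping genes and fitted bidirectionally against the DMSO control. Human HepaRG cells received test chemicals for 48 h at eight half-log concentrations up to 100 uM in 0.5% DMSO.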

CYP3A5 (gene 1577) = assay: LTEA_HepaRG_CYP3A5: Life Technologies and Expression Analysis (LTEA) Assay for CYP3A5 using HepaRG (AID 2283493)
Summary of the method: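 Human HepaRG hepatic cells receive 48 h chemical treatment at eight concentrations (half-log steps from 100 uM) in 0.5% DMSO. Expression of CYP3A5 is quantified by Fluidigm qRT-PCR and normalized to three reference genes.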

[5] = read-out: Fatty Acid-Binding Protein 1 (FABP1), FABP1 (gene 2168); assay: LTEA_HepaRG_FABP1: Life Technologies and Expression Analysis (LTEA) Assay for Fatty Acid-Binding Protein 1 (FABP1) using HepaRG (AID 2283494)
Summary of the method: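 FABP1 expression by TaqMan qRT-PCR, normalised to three housekeeping genes, in HepaRG cells after 48 h chemical treatment. Eight-point half-log series topping at 100 uM in 0.5% DMSO, duplicates; gain or loss fitted relative to vehicle.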

[6] = read-out: Cytochrome P450 4A22 (Homo sapiens) (UniProt Q5TCH4); assay: LTEA_HepaRG_CYP4A22: Life Technologies and Expression Analysis (LTEA) Assay for Cytochrome P450 4A22 (CYP4A22) using HepaRG (AID 2283495)
Summary of the method: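 Cryopreserved HepaRG cells, plated and cultured 48 h, then switched to serum-free induction medium and treated 48 h (duplicates, up to 100 uM, half-log steps, 0.5% DMSO). Expression change of CYP4A22 was fitted bidirectionally against vehicle.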

[7] = read-out: Cytochrome P450 7A1 (Homo sapiens) (UniProt P22680); assay: LTEA_HepaRG_CYP7A1: Life Technologies and Expression Analysis (LTEA) Assay for Cytochrome P450 7A1 (CYP7A1) using HepaRG (AID 2283496)
Summary of the method: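 HepaRG, 48 h exposure, 8-pt half-log series from 100 uM, 0.5% DMSO vehicle, duplicates. Readout: TaqMan qRT-PCR mRNA vs three housekeeping genes; bidirectional curve fit against DMSO baseline.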

[8] = read-out: Glutathione S-Transferase (GSTA2), GSTA2 (gene 2939); assay: LTEA_HepaRG_GSTA2: Life Technologies and Expression Analysis (LTEA) Assay for Glutathione S-Transferase (GSTA2) using HepaRG (AID 2283497)
Summary of the method: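 GSTA2 transcript levels came from Fluidigm TaqMan qRT-PCR normalized to three housekeeping genes, fitted in both directions against DMSO. HepaRG cultures received chemicals for 48 h in serum-free induction medium (0.5% DMSO), 8 half-log concentrations up to 100 uM, duplicate.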

[9] = read-out: Glutamate-cysteine ligase catalytic (GCLC), GCLC (gene 2729); assay: LTEA_HepaRG_GCLC: Life Technologies and Expression Analysis (LTEA) Assay for Glutamate-cysteine ligase catalytic (GCLC) using HepaRG (AID 2283498)
Summary of the method: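 Expression by TaqMan qRT-PCR, normalized to three housekeeping genes (ACTB, GAPDH, POLR2A), with up- or down-regulation fitted against DMSO. HepaRG cells dosed in duplicate for 48 h with 8 half-log concentrations up to 100 uM, vehicle 0.5% DMSO.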

[10] = read-out: growth arrest and DNA damage 45 (GADD45G), GADD45G (gene 10912); assay: LTEA_HepaRG_GADD45G: Life Technologies and Expression Analysis (LTEA) Assay for growth arrest and DNA damage 45 (GADD45G) using HepaRG (AID 2283499)
Summary of the method: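 Human hepatic HepaRG line treated 48 h with chemicals (eight concentrations, half-log steps from 100 uM); transcript induction or repression of GADD45G scored by qRT-PCR versus DMSO vehicle.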

[11] = read-out: Glutamate-cysteine ligase regulatory (GCLM), GCLM (gene 2730); assay: LTEA_HepaRG_GCLM: Life Technologies and Expression Analysis (LTEA) Assay for Glutamate-cysteine ligase regulatory (GCLM) using HepaRG (AID 2283500)
Summary of the method: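 Endpoint is GCLM transcript level by qRT-PCR, normalized to three housekeeping genes, after 48 h chemical exposure of human HepaRG cells (0.5% DMSO vehicle, top 100 uM, half-log dilutions). Fitting was bidirectional relative to DMSO.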

[12] = read-out: Glutathione S-transferase M3 (GSTM3), GSTM3 (gene 2947); assay: LTEA_HepaRG_GSTM3: Life Technologies and Expression Analysis (LTEA) Assay for Glutathione S-transferase M3 (GSTM3) using HepaRG (AID 2283501)
Summary of the method: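 Changes in GSTM3 expression, an oxidative-stress marker, were scored by bidirectional curve fitting against 0.5% DMSO vehicle. Human HepaRG cultures received chemicals for 48 h in duplicate, highest concentration 100 uM with half-log dilutions.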

[13] = read-out: Heat shock 70 kDa protein 1 (HSPA1A), gene 3303; assay: LTEA_HepaRG_HSPA1A: Life Technologies and Expression Analysis (LTEA) Assay for Heat shock 70 kDa protein 1 (HSPA1A) using HepaRG (AID 2283502)
Summary of the method: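 Cells were plated and cultured for 48 h, then switched to serum-free induction medium. Chemicals were added at eight half-log concentrations up to 100 uM for 48 h. RNA was then isolated and HSPA1A measured by qRT-PCR with bidirectional curve fitting against DMSO.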

[14] = read-out: Hypoxia-inducible factor 1-alpha (Homo sapiens) (UniProt Q16665); assay: LTEA_HepaRG_HIF1A: Life Technologies and Expression Analysis (LTEA) Assay for Hypoxia-inducible factor 1 (HIF1A) Trancription factor using HepaRG (AID 2283503)
Summary of the method: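 HIF1A transcript level read by qRT-PCR (ACTB, GAPDH, POLR2A normalization) after 48 h chemical exposure of HepaRG cultures. Eight half-log concentrations, top 100 uM, 0.5% DMSO vehicle, duplicates; bidirectional curve fit against DMSO baseline.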

[15] = read-out: 3-Hydroxy-3-Methylglutaryl-CoA Synthase 2 (HMGCS2), HMGCS2 (gene 3158); assay: LTEA_HepaRG_HMGCS2: Life Technologies and Expression Analysis (LTEA) Assay for 3-Hydroxy-3-Methylglutaryl-CoA Synthase 2 (HMGCS2) using HepaRG (AID 2283504)
Summary of the method: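 Expression of HMGCS2 in human HepaRG liver cells is measured by qRT-PCR 48 h after dosing (highest 100 uM, half-log series, 0.5% DMSO). Values come from bidirectional concentration-response fitting with DMSO as baseline.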

HGF (gene 3082) = assay: LTEA_HepaRG_HGF: Life Technologies and Expression Analysis (LTEA) Assay for Hepatocyte Growth Facto (HGF) using HepaRG (AID 2283505)
Summary of the method: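 Gain or loss of HGF mRNA in human HepaRG liver cells after 48 h chemical exposure; eight concentrations up to 100 uM with 0.5% DMSO vehicle, quantified by TaqMan qRT-PCR.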

[16] = read-out: Insulin Like Growth Factor 1 (IGF1), IGF1 (gene 3479); assay: LTEA_HepaRG_IGF1: Life Technologies and Expression Analysis (LTEA) Assay for Insulin Like Growth Factor 1 (IGF1) using HepaRG (AID 2283506)
Summary of the method: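 Cells are thawed, plated and cultured 48 h, then exposed in duplicate to chemical (highest 100 uM, half-log steps, 0.5% DMSO) for another 48 h. Total RNA is analysed by Fluidigm qRT-PCR for IGF1 expression relative to vehicle.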

Measured: AC50

Hypoxia-inducible factor 1-alpha (Homo sapiens), sequence (Q16665 whole entry, looked up): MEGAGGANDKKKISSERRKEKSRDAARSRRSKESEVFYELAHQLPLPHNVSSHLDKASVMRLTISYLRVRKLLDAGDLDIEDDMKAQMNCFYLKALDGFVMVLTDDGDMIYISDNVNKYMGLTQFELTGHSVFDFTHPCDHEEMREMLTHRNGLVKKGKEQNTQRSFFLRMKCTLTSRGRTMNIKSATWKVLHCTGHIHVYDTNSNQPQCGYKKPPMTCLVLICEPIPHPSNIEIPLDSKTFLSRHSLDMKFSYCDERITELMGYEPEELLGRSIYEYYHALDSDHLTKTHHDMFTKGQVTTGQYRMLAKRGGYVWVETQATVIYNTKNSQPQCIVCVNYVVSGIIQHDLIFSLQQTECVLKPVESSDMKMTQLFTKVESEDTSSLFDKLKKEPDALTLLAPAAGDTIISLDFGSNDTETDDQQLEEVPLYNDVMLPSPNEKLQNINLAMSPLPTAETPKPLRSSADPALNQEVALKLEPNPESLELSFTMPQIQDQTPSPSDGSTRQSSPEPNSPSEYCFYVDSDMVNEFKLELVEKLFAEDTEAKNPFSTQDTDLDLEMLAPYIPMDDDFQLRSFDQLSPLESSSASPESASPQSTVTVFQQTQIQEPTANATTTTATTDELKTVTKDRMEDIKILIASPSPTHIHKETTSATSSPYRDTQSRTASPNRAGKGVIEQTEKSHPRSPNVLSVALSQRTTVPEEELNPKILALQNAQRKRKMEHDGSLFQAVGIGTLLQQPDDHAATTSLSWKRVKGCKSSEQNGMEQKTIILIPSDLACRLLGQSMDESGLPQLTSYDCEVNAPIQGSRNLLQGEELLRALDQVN
Cytochrome P450 3A4 (Homo sapiens), sequence (P08684 whole entry, looked up): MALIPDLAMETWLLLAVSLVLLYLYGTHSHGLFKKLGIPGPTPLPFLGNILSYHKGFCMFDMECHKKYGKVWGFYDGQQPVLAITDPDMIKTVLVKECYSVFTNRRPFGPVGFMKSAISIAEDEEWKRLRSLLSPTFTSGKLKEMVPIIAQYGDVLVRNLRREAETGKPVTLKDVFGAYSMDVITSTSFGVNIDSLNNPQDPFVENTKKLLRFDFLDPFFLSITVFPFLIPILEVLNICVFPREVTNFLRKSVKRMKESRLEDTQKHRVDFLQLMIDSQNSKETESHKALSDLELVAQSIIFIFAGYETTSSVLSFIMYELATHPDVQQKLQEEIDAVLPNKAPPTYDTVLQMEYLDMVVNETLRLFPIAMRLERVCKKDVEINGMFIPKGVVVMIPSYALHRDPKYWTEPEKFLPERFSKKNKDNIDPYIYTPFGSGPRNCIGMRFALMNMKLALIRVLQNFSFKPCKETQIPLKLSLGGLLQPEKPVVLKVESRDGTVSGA

C#CC(C)(C)NC(=O)c1cc(Cl)cc(Cl)c1
active: [1] 5.13 µM | [6] 40.9 µM | [16] 14.8 µM
inactive: all other assays above

CCOP(=O)(OCC)Oc1cc(C)nc(C(C)C)n1
inactive: all assays above

CNC(=O)ON=C(SC)C(=O)N(C)C
inactive: all assays above

CON=C(C(=O)OC)c1ccccc1CON=C(C)c1cccc(C(F)(F)F)c1
active: [1] 13.1 µM | CYP3A5 (gene 1577) 50 µM | [16] 50 µM
inactive: all other assays above

CCc1cnc(C2=NC(C)(C(C)C)C(=O)N2)c(C(=O)O)c1 (stereo not given)
inactive: all assays above
